Laboratory results reported in PubChem BioAssay (Tox21).
“And” between values parts separate entries of the source, which are not always exact repeats. Identical values can stand only once. Inconclusive results are not listed. Entries that show only a call come without a potency. Where a structure was tested more than once in an assay, its records may differ in their call. The source made the active and inactive calls. Unless noted, calls follow the shape of the full dose curve.

Legend:
[1] = Nuclear factor erythroid 2-related factor 2/antioxidant responsive element (Nrf2/ARE) small molecule agonists: qHTS cell viability counter screen in human keratinocytes (AID 1919968; active = well fitted curve in the direction sought with a large enough effect in the repeat runs; an effect the other way counts as inactive or inconclusive; also: nearly all actives have a fitted effect of over 55% in size)
How it was run: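 Seed 1,500 KeratinoSens cells per well, then incubate 5 h at 37 C/5% CO2. Add compounds in DMSO and incubate 23 h. Add CellTiter-Fluor, wait 1 h and read fluorescence.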

[2] = Nuclear factor erythroid 2-related factor 2/antioxidant responsive element (Nrf2/ARE) small molecule agonists: luciferase reporter gene qHTS assay in human keratinocytes (AID 1919969); also: nearly all actives have a fitted effect of over 35% in size; also: potency is read from the fitted curve at half-maximal effect
[3] = target: Gonadotropin-releasing hormone receptor (Homo sapiens) (UniProt P30968); assay: Human gonadotropin-releasing hormone receptor (GnRHR) small molecule agonists, calcium flux assay in GnRHR-HEK293 cells (AID 1920063); also: nearly all actives have a fitted effect of over 35% in size
Sequence of Gonadotropin-releasing hormone receptor (Homo sapiens) (P30968 whole entry, looked up): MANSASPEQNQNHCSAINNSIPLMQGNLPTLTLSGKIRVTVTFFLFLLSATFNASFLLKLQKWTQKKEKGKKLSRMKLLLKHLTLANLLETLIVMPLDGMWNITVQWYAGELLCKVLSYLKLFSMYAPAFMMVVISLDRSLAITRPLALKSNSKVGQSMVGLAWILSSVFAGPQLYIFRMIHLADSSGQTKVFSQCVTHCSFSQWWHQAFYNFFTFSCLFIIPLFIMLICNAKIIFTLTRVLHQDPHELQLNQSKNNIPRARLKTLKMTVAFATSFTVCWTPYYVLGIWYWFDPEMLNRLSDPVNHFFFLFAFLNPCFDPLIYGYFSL
How it was run: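 Cells: HEK293 stably expressing human GnRHR. Steps: overnight (18 h) culture, 1 h calcium dye loading at 37 C, compound addition, kinetic fluorescence read at 480/540 nm. Each compound tested at 15 concentrations in triplicate.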

[4] = target: KiSS-1 receptor (Homo sapiens) (UniProt Q969F8); assay: Human kisspeptin (KISS1R) small molecule agonists, calcium flux assay in KISS1R-HEK293 cells (AID 1920064; active = well fitted curve in the direction sought with a large enough effect in the repeat runs; an effect the other way counts as inactive or inconclusive)
Sequence of KiSS-1 receptor (Homo sapiens) (Q969F8 whole entry, looked up): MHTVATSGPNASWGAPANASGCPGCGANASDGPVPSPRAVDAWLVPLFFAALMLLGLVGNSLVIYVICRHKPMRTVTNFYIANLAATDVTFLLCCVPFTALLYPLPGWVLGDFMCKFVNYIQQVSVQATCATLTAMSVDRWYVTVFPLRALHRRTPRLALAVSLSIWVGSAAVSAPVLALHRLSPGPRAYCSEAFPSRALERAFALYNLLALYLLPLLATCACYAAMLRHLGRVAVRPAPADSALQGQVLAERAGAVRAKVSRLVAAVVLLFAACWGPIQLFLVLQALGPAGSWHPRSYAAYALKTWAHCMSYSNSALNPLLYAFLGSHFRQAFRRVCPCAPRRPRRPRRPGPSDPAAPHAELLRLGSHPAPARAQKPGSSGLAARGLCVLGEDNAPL
How it was run: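 Cells plated and incubated 18 h; dye added, 1 h at 37 C; compounds in DMSO pinned in; signal read at 480/540 nm every second for 3 min. Each compound tested at 15 concentrations in triplicate.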

[5] = G protein-coupled receptor (GPCR) small molecule agonists, calcium flux assay: HEK293 wild type cell line counter screen (AID 1920065)
How it was run: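 Counter-screen of the Tox21 10K library for non-specific calcium release: dye-loaded cells received compounds in DMSO and were monitored by kinetic fluorescence (480/540 nm, 3 min). Fifteen concentrations, run in triplicate.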

[6] = p53 small molecule agonists, cell-based qHTS assay with human liver microsomes: qHTS cell viability counter screen (AID 1963579); also: nearly all actives have a fitted effect of over 45% in size
How it was run: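 Tox21 library compounds, delivered from DMSO stocks, were tested on p53RE-bla cells together with 0.5 mg/mL human liver microsomes and 0.5 mg/mL NADPH (final) over 16 h at 37 C; CellTiter-Glo luminescence served as the cytotoxicity measure.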

[7] = p53 small molecule agonists, cell-based qHTS assay with rat liver microsomes: qHTS cell viability counter screen (AID 1963580); also: nearly all actives have a fitted effect of over 45% in size; also: potency is read from the fitted curve at half-maximal effect
How it was run: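 Viability is assessed in parallel with the p53 reporter read: HCT-116 p53RE-bla cells receive compounds plus rat microsomes and NADPH (0.5 mg/mL final apiece), incubate 16 h at 37 C, and then CellTiter-Glo luminescence is recorded.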

[8] = p53 small molecule agonists, cell-based qHTS assay: qHTS cell viability counter screen (AID 1963581); also: nearly all actives have a fitted effect of over 45% in size
How it was run: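 Cells: HCT-116 with p53 response element-driven beta-lactamase. Treatment: 16 h, 37 C, compounds in DMSO. Read: CellTiter-Glo luminescence after 30 min RT.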

[9] = target: 5-hydroxytryptamine receptor 2A (Homo sapiens) (UniProt P28223); assay: 5-hydroxytryptamine receptor 2A (HTR2A) small molecule antagonists, cell-based qHTS assay (AID 1963586); also: nearly all actives have a fitted effect of over 45% in size
Sequence of 5-hydroxytryptamine receptor 2A (Homo sapiens) (P28223 whole entry, looked up): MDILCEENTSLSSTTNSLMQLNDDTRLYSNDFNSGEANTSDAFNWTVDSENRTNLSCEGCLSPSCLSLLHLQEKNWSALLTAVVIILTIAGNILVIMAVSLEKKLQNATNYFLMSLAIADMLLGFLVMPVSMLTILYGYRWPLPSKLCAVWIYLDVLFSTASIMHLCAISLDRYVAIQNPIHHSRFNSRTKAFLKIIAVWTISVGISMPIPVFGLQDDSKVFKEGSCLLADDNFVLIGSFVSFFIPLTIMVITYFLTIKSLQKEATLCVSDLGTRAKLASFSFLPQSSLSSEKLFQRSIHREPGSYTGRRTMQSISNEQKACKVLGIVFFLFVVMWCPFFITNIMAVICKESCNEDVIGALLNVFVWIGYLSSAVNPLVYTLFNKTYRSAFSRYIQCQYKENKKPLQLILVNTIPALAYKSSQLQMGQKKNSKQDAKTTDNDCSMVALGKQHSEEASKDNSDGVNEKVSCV
How it was run: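 Antagonist-mode intracellular calcium assay: DOI (4 nM) added after 5 min compound pre-incubation at room temperature to dye-loaded HTR2A-CHO cells. Fluorescence followed for 3 min, sampled every second.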

[10] = target: 5-hydroxytryptamine receptor 2A (Homo sapiens) (UniProt P28223); assay: 5-hydroxytryptamine receptor 2A (HTR2A) small molecule agonists, cell-based qHTS assay (AID 1963587); also: nearly all actives have a fitted effect of over 30% in size; also: potency is read from the fitted curve at half-maximal effect
How it was run: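 CHO cells stably expressing human HTR2A, plated 18 h, loaded with calcium dye 1 h at 37 C. Agonist mode: compounds added and intracellular calcium fluorescence recorded kinetically for 2 min at 1 sec intervals.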

[11] = target: Muscarinic acetylcholine receptor M1 (Homo sapiens) (UniProt P11229); assay: Cholinergic receptor muscarinic 1 (CHRM1) small molecule antagonists, cell-based qHTS assay (AID 1963588); also: nearly all actives have a fitted effect of over 40% in size
Sequence of Muscarinic acetylcholine receptor M1 (Homo sapiens) (P11229 whole entry, looked up): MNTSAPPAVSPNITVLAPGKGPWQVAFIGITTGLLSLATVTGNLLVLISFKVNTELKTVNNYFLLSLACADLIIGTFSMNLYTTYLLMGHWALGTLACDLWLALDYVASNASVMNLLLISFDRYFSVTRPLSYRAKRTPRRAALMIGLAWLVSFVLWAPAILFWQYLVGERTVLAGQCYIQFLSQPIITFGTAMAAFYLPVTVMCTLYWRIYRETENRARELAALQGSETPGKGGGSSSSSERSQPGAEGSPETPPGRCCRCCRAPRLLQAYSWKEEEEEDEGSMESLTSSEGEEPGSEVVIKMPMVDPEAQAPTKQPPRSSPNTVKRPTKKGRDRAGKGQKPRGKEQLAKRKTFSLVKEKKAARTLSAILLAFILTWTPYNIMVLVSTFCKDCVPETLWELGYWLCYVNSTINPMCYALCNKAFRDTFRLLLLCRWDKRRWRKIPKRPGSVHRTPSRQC
How it was run: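 CHRM1-CHO calcium-flux assay, antagonist mode. Cells were seeded 18 h, dye-loaded 1 h at 37 C and given compound for 5 min at RT, then acetylcholine was added at 50nM. FDSS fluorescence was read 3 min; 15 concentrations, three runs.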

[12] = target: Muscarinic acetylcholine receptor M1 (Homo sapiens) (UniProt P11229); assay: Cholinergic receptor muscarinic 1 (CHRM1) small molecule agonists, cell-based qHTS assay (AID 1963589); also: nearly all actives have a fitted effect of over 35% in size
How it was run: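 Agonist-mode qHTS in CHO cells stably carrying human muscarinic M1. Intracellular calcium is tracked by fluorescence every second after compound transfer; each compound runs at 15 concentrations in three independent runs.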

[13] = cAMP Responsive Elements (CRE) small molecule antagonists, cell-based qHTS assay (AID 1963591; active = well fitted inhibition curve with a large enough effect in the signal ratio in the repeat runs, not every such curve was filed as active; the % refers to the signal ratio)
How it was run: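 Antagonist mode: test compounds are co-incubated with the adenylyl cyclase activator NKH477 (0.25 uM final) on CRE-bla HEK293T cells for 3 h at 37 °C, followed by LiveBLAzer substrate loading.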

[14] = target: Beta-2 adrenergic receptor (Homo sapiens) (UniProt P07550); assay: Adrenergic beta2 receptor (ADRB2) small molecule antagonists, cell-based qHTS assay (AID 1963592); also: series mostly up to about 92 µM; nearly all actives have a fitted effect of over 50% in size
Sequence of Beta-2 adrenergic receptor (Homo sapiens) (P07550 whole entry, looked up): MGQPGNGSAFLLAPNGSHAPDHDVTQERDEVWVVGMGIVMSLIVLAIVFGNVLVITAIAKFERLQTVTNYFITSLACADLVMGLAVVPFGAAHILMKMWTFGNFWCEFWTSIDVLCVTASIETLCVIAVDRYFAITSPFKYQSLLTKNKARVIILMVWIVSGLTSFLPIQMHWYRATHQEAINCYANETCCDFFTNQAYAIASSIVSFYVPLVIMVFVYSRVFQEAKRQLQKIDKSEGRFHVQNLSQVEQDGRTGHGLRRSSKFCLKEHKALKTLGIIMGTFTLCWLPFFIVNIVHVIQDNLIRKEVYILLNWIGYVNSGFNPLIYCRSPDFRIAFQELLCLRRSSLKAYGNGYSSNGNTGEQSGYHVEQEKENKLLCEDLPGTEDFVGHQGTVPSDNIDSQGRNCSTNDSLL
How it was run: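 Cells (CHO, stable ADRB2 overexpression) incubated 18-20hr at 37C; compounds added from DMSO; agonist mix (1nM isoproterenol, 100uM IBMX, 25uM Ro-20-1724) added; 0.5hr RT; d2-cAMP and anti-cAMP-cryptate added; 1hr RT; 665/615 nm read.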

[15] = target: Beta-2 adrenergic receptor (Homo sapiens) (UniProt P07550); assay: Adrenergic beta2 receptor (ADRB2) small molecule agonists, cell-based qHTS assay (AID 1963593);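 also: CHO cells stably overexpressing human ADRB2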
How it was run: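 CHO cells stably over-expressing ADRB2 were plated overnight at 37C, then dosed with compounds plus a stimulation mix containing 100uM IBMX and 25uM Ro-20-1724 for 0.5hr at room temperature. cAMP was measured by HTRF competition, 1hr.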

[16] = target: D(2) dopamine receptor (Homo sapiens) (UniProt P14416); assay: Dopamine D2 receptor (DRD2) small molecule agonists, cell-based qHTS assay (AID 1963594); also: nearly all actives have a fitted effect of over 35% in size
Sequence of D(2) dopamine receptor (Homo sapiens) (P14416 whole entry, looked up): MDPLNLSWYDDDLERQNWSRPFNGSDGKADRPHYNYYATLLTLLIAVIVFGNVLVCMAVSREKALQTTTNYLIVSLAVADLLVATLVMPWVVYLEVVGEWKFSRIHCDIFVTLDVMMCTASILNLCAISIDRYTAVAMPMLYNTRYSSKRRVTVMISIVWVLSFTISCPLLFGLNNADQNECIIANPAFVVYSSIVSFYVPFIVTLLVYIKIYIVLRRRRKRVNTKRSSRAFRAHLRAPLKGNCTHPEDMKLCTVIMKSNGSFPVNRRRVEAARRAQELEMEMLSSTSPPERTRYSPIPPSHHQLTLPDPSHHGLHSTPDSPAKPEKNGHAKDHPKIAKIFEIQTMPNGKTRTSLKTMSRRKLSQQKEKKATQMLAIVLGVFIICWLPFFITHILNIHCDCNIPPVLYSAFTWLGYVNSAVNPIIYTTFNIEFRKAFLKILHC
How it was run: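 HEK293 cells stably expressing human DRD2, pre-treated with PDE inhibitor Ro20-1724 (0.1 mM final) and compound 10 min at room temperature, then stimulated with NKH477 (200nM […]) for 30 min. cAMP read by HTRF (665/620 nm).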

[17] = target: D(2) dopamine receptor (Homo sapiens) (UniProt P14416); assay: Dopamine D2 receptor (DRD2) small molecule antagonists, cell-based qHTS assay (AID 1963595; active = well fitted inhibition curve with a large enough effect in the signal ratio in the repeat runs, with a control signal flat; the % refers to the signal ratio)
How it was run: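 Antagonism was scored as restored cAMP in HEK293-DRD2 cells. These cells were stimulated with 200 nM NKH477 and 12 nM quinpirole for 30 min at room temperature, in the presence of 0.1 mM Ro20-1724.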

[18] = cAMP Responsive Elements (CRE) small molecule agonists, cell-based qHTS assay (AID 1963590)
How it was run: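 Agonist mode qHTS in CRE-bla HEK 293T cells: compounds dosed from DMSO for 3 h at 37 C/5% CO2, followed by LiveBLAzer B/G FRET substrate for 2 h at room temperature.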

| Compound | Potency [1] | Potency [2] | Potency [3] | Potency [4] | Potency [5] | Potency [6] | Potency [7] | Potency [8] | Potency [9] | Potency [10] | Potency [11] | Potency [12] | Potency [13] | Potency [14] | Potency [15] | Potency [16] | Potency [17] | Potency [18] |
| --- | --- | --- | --- | --- | --- | --- | --- | --- | --- | --- | --- | --- | --- | --- | --- | --- | --- | --- |
| CCCCCCCCCCCCCCCCCC(=O)O | inactive | 48.2 µM (active) and inactive | inactive | inactive | inactive | inactive | inactive | inactive | inactive | inactive | inactive | inactive | inactive | inactive | inactive | inactive | – | – |
| Oc1cc(Cl)c(Cl)cc1Cl | inactive | inactive | inactive | inactive | inactive | inactive | 40.5 µM (active) and inactive | inactive | inactive | inactive | inactive | inactive | inactive | inactive | – | inactive | inactive | – |
| CCCC[N+]1(C)CCCCC1 | inactive | inactive | inactive | inactive | inactive | inactive | inactive | inactive | inactive | inactive | inactive | inactive | inactive | – | inactive | inactive | inactive | inactive |
| O=S(=O)(Oc1ccc(Cl)cc1)c1ccc(Cl)cc1 | inactive | 27.7 µM (active) and inactive | inactive | inactive | inactive | inactive | inactive | inactive | inactive | inactive | inactive | inactive | inactive | – | inactive | inactive | inactive | inactive |
| CCNCC | inactive | inactive | inactive | inactive | inactive | inactive | inactive | inactive | inactive | inactive | inactive | inactive | – | inactive | inactive | inactive | inactive | inactive |
| CN1C(=O)CCS(=O)(=O)C1c1ccc(Cl)cc1 (configuration not stated) | inactive | inactive | inactive | inactive | inactive | inactive | inactive | inactive | inactive | inactive | inactive | inactive | inactive | inactive | inactive | inactive | inactive | inactive |
| CC(C)COC(=O)c1ccccc1C(=O)OCC(C)C | inactive | inactive | inactive | inactive | inactive | inactive | inactive | inactive | inactive | 5.5 µM (active) and inactive | inactive | inactive | inactive | inactive | inactive | inactive | inactive | inactive |
| [CH3][Sn]([CH3])([Cl])[Cl] | inactive | 55.4 µM (active) and inactive | inactive | inactive | inactive | inactive | inactive | inactive | inactive | inactive | inactive | – | inactive | inactive | inactive | inactive | inactive | inactive |
| Clc1ccccc1Cl | inactive | inactive | inactive | inactive | inactive | inactive | inactive | inactive | inactive | inactive | inactive | inactive | inactive | inactive | inactive | – | inactive | inactive |
| OCCOCCO | inactive | inactive | inactive | inactive | inactive | inactive | inactive | inactive | inactive | inactive | inactive | inactive | inactive | inactive | inactive | inactive | inactive | inactive |
| OCCN(CCO)CCO | inactive | inactive | inactive | inactive | inactive | inactive | inactive | inactive | inactive | inactive | inactive | inactive | inactive | inactive | inactive | inactive | inactive | inactive |
| Nc1ccc(N)cc1 | inactive | 61.1 µM (active) and 18.8 µM (active) and inactive | inactive | inactive | inactive | inactive | inactive | inactive | inactive | inactive | inactive | inactive | – | – | inactive | – | inactive | inactive |
| O=C(O)c1cc(Oc2ccc(C(F)(F)F)cc2Cl)ccc1[N+](=O)[O-] | inactive | inactive | inactive | inactive | inactive | inactive | inactive | inactive | inactive | inactive | inactive | inactive | inactive | inactive | inactive | – | inactive | – |
| CN(N=O)c1ccccc1 | inactive | inactive | inactive | inactive | inactive | inactive | inactive | inactive | inactive | inactive | inactive | inactive | inactive | inactive | – | inactive | inactive | inactive |
